Measurements reported in PubChem BioAssay AID1259324 (C. David Weaver Laboratory, Vanderbilt University, 2017).
Out of some 34,000 compounds screened, fewer than 10 were called active.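 The calls were made as follows: active = primary screen hit, no activity in plain HEK293 cells, and in GIRK2-only cells above 5% efficacy rising with concentration; inactive = the rest, including fluorescent compounds.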 Not all results are given here.

Target: G protein-activated inward rectifier potassium channel 2 (Homo sapiens) (UniProt P48051)
Test: GIRK2 activation atop partial GPCR stimulation – cell-based, HEK293, thallium flux, summary (AID 1259324)
Settings: HEK293 GIRK2/NPY4 cells, thallium flux fluorescence

G protein-activated inward rectifier potassium channel 2 (Homo sapiens), sequence (P48051 whole entry, looked up): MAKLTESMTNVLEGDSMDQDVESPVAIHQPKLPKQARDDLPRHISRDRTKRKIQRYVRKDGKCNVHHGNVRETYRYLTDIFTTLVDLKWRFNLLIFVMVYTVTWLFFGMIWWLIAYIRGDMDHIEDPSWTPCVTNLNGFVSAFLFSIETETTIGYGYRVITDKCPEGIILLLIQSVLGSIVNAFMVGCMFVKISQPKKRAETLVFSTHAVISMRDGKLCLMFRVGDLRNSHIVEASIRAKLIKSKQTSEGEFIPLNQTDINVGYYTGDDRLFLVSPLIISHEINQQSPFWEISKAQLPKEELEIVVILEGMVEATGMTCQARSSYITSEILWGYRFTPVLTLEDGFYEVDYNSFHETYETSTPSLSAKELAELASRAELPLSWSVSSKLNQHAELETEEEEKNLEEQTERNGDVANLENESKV

Q: How did the outcome turn out when `NC(=O)C1CCN(c2oc(-c3ccco3)nc2S(=O)(=O)c2ccc(Cl)cc2)CC1` was run?
A: inactive

Q: With `Cc1nnc(NC(=O)CCn2cnc3c(cnn3-c3ccc(F)cc3)c2=O)s1` as the compound, how does the outcome read?
A: inactive

Q: With `O=C(NCC(=O)N1CCOC(c2ccccc2)C1)C(=O)NCc1ccccc1Cl` (stereo not drawn) as the compound, how does the outcome read?
A: inactive

Q: How did the outcome turn out when `O=C(NCCc1ccc(F)cc1)c1cc(=O)c(OCc2ccccc2)co1` was run?
A: inactive; active

Q: For `NC(=O)C1Cc2ccccc2N1C(=O)Nc1ccc2c(c1)OCO2` (stereo not drawn), which outcome is on record?
A: inactive

Q: `CCc1nnc(NC(=O)c2nnn(-c3ccc(Cl)cc3)c2C)s1` was tested. Which outcome did it give?
A: inactive

Q: Which outcome does the source give for `COc1ccc(NC(=O)C2CCCCC2)cc1N1CCCCC1=O` here?
A: inactive

Q: Which outcome does the source give for `COCCNC(=O)c1ccc(Oc2c(C)oc3cc(OC)ccc3c2=O)cc1` here?
A: inactive

Q: How did the outcome turn out when `CN(C(=O)c1cccc(F)c1)C1(C)CCS(=O)(=O)C1` (stereo not drawn) was run?
A: inactive

Q: With `Cc1cn2c3c(=O)n(C)c(=O)n(C)c3nc2n1CC(=O)c1ccc(Cl)cc1` as the compound, how does the outcome read?
A: inactive

Q: How did the outcome turn out when `Cc1cccc(NC(=O)c2ccc3nn(CC(=O)Nc4ccc(C)c(F)c4)c(=O)n3c2)c1` was run?
A: inactive

Q: Which outcome does the source give for `Cc1cccc(CC(=O)NCC2(c3cccs3)CCCC2)c1` here?
A: inactive

Q: For `CS(=O)(=O)N1CCC(CNC(=O)c2ccc(F)c(F)c2)CC1`, which outcome is on record?
A: inactive

Q: `O=C(NCCCN1CCCC1=O)C(=O)Nc1c2c(nn1-c1cccc(Cl)c1)CSC2` was tested. Which outcome did it give?
A: inactive

Q: Which outcome does the source give for `COc1ccc(S(=O)(=O)NCC(c2ccc(C)cc2)N2CCN(C)CC2)cc1OC` (stereo not drawn) here?
A: inactive

Q: Which outcome does the source give for `Cc1nc(-c2cccs2)c(CCC(=O)N(C)C2CCS(=O)(=O)C2)s1` (stereo not drawn) here?
A: inactive

Q: For `CNc1nn(CC(=O)Nc2ccc(C(C)=O)cc2)c(N)c1-c1nc(-c2ccc(C)cc2)no1`, which outcome is on record?
A: inactive

Q: For `Cc1cc(-c2nnc(NC(=O)c3cccc(Oc4ccccc4)c3)o2)n(C)n1`, which outcome is on record?
A: inactive; active

Q: `COCC(C)(O)CNC(=O)Cc1cccc(C)c1` (stereo not drawn) was tested. Which outcome did it give?
A: inactive

Q: Which outcome does the source give for `CN1CCOc2ccc(NC(=O)C3(c4ccc(F)cc4)CC3)cc2C1=O` here?
A: inactive

Q: With `O=c1oc(-c2ccncc2)nc2c(Cl)cccc12` as the compound, how does the outcome read?
A: inactive

Q: How did the outcome turn out when `O=C(Cn1nc(C2CC2)c2cnn(-c3ccc(F)cc3)c2c1=O)N1CCOCC1` was run?
A: inactive

Q: How did the outcome turn out when `COC(=O)c1ccc(C(=O)NCCCC(=O)Nc2cccc3cccnc23)cc1` was run?
A: inactive

Q: Which outcome does the source give for `CN(C)C(=O)C(NC(=O)OC(C)(C)C)c1ccccc1Cl` (stereo not drawn) here?
A: inactive

Q: `CC(C)S(=O)(=O)c1ccc(CC(=O)NCc2n[nH]c(=O)c3ccccc23)cc1` was tested. Which outcome did it give?
A: inactive

Q: With `O=C(c1ccc(N2CCCC2)nn1)N1CCN(C(=O)c2ccco2)CC1` as the compound, how does the outcome read?
A: inactive

Q: For `O=C(c1ccc2c(c1)OCO2)N(Cc1ccsc1)Cc1ccccn1`, which outcome is on record?
A: inactive

Q: Which outcome does the source give for `CSc1nnc(CNC(=O)C23CC4CC(CC(C4)C2)C3)n1-c1ccccc1` here?
A: inactive

Q: For `Cc1ccc(S(=O)(=O)NCCNc2ccc(Nc3cccc(C)n3)nn2)c(C)c1`, which outcome is on record?
A: inactive

Q: How did the outcome turn out when `O=c1c2cn[nH]c2nc(SCc2nc(-c3ccccc3)no2)n1-c1ccccc1` was run?
A: inactive

Q: With `O=C(Cc1cccc2ccccc12)NCCOc1ccc2c(c1)OCO2` as the compound, how does the outcome read?
A: inactive

Q: With `Cc1cc(C)c2sc(N3CCN(C(=O)C4CCCN(S(C)(=O)=O)C4)CC3)nc2c1` (stereo not drawn) as the compound, how does the outcome read?
A: inactive

Q: Which outcome does the source give for `COc1cccc(C(=O)Nc2ccc(N3CCCC3=O)c(OC)c2)c1` here?
A: inactive

Q: Which outcome does the source give for `Cc1ccc(NC(=S)NC(=O)c2ccc(F)cc2)nc1` here?
A: inactive

Q: How did the outcome turn out when `Cc1cc(C)n(S(=O)(=O)c2cccc(S(C)(=O)=O)c2)n1` was run?
A: inactive

Q: For `COc1ccc(-c2cc3c(=O)n(Cc4nc(-c5ccc(OC)cc5OC)no4)ccn3n2)cc1`, which outcome is on record?
A: inactive

Q: `CSc1ccccc1C(=O)Nc1nnc(-c2cc(C)nn2C)o1` was tested. Which outcome did it give?
A: inactive

Q: For `Cn1c(=O)c2c(nc3n(CC(=O)O)c(-c4ccccc4)cn23)n(C)c1=O`, which outcome is on record?
A: inactive

Q: With `COc1nn(C)cc1-c1nnc(SCC(=O)N2CCCc3ccccc32)n1C` as the compound, how does the outcome read?
A: inactive

Q: How did the outcome turn out when `Cc1cccc(CS(=O)(=O)NCC2(O)CCc3ccccc32)c1` (stereo not drawn) was run?
A: inactive

Q: With `COC(=O)c1ccc(NC(=O)Cn2c(=O)n(C(C)C)c(=O)c3nscc32)cc1` as the compound, how does the outcome read?
A: inactive

Q: For `NS(=O)(=O)c1ccc(NC(=O)c2ccc(=O)n(Cc3ccc(F)cc3)c2)cc1`, which outcome is on record?
A: inactive

Q: `CCOC(=O)Cc1csc(NC(=O)c2nc(-c3cnccn3)no2)n1` was tested. Which outcome did it give?
A: inactive

Q: With `Cc1cccc(Nc2ccc(N3CCN(S(=O)(=O)c4cccs4)CC3)nn2)n1` as the compound, how does the outcome read?
A: inactive

Q: How did the outcome turn out when `COCCNC(=O)CCn1cnc2c(cnn2C(C)(C)C)c1=O` was run?
A: inactive

Q: For `O=S(=O)(NCC#CCN1CCc2ccccc2C1)c1c(F)cccc1F`, which outcome is on record?
A: inactive

Q: With `Cc1ccc(-c2ccc(=O)n(CCCC(=O)Nc3ccc(S(N)(=O)=O)cc3)n2)cc1` as the compound, how does the outcome read?
A: inactive

Q: For `COc1cc(OC)cc(C(=O)N2CCc3cc(S(=O)(=O)NC4CCCC4)ccc32)c1`, which outcome is on record?
A: inactive

Q: For `Cn1cccc1C(CNS(=O)(=O)c1ccc(F)cc1)N1CCOCC1` (stereo not drawn), which outcome is on record?
A: inactive

Q: With `Cn1cccc(C(=O)N2CCC(c3nnc(-c4ccco4)s3)CC2)c1=O` as the compound, how does the outcome read?
A: inactive

Q: `O=C(NCC1(c2cccs2)CCOCC1)Nc1cccc(C(F)(F)F)c1` was tested. Which outcome did it give?
A: inactive

Q: Which outcome does the source give for `CC(=O)c1ccc(S(=O)(=O)N2CCC(c3nnc(C4CC4)o3)CC2)cc1` here?
A: inactive

Q: `COc1ccc(Cl)cc1N1CC(c2nc(-c3ccccc3C)no2)CC1=O` (stereo not drawn) was tested. Which outcome did it give?
A: inactive
